The source of these data is ChEMBL document CHEMBL1157539, “Thousands of chemical starting points for antimalarial lead identification” (Nature, 2010).

Common to all, as to type: functional
The subject of test [1] is Plasmodium falciparum. Kind of test: GSK_TCMDC: Inhibition of Plasmodium falciparum 3D7 in whole red blood cells, using parasite LDH activity as an index of growth. Test compounds present at 2uM.
For test [2], the system named is Plasmodium falciparum. In words: GSK_TCMDC: Inhibition of Plasmodium falciparum Dd2 in whole red blood cells, using parasite LDH activity as an index of growth. Test compounds present at 2uM.
The next test deals with HepG2. In words: GSK_TCMDC: Percent inhibition of human HepG2 cell line. Test compounds present at 10uM.

On to `O=C(NCc1ccc(Cl)c(Cl)c1)c1ccc(-c2nc3cc(F)c(F)cc3[nH]2)cc1`, for which the Inhibition in the test on Plasmodium falciparum [1] is 81%; in the test on Plasmodium falciparum [2], 12%; in the test with HepG2, 0%.

With `COc1ccc(OC)c(NC(=O)c2c(-c3c(F)cccc3Cl)noc2C)c1`, the figures for the Inhibition with Plasmodium falciparum [1], with Plasmodium falciparum [2] and in the test with HepG2 were 94%, 25% and 0%, respectively.

For the molecule `Cc1ccc(Nc2nc(-c3ccccn3)cs2)nc1`, the Inhibition in the test on Plasmodium falciparum [1] stood at 94%; with Plasmodium falciparum [2], 97%; in the test on HepG2, 60%.

For the molecule `O=C(NCCCCN1CCN(c2cccc3c2OCCO3)CC1)c1ccc(NC(=O)c2cc(Cl)cc(Cl)c2)cc1`, the Inhibition is reported as 100% in the test on Plasmodium falciparum [1], 89% with Plasmodium falciparum [2] and 21% with HepG2.

Take `CCOc1cc(C(=O)NCCN2CCCCC2)ccc1-c1nc2cc(Cl)ccc2[nH]1`: the Inhibition in the test with Plasmodium falciparum [1] is 99%; with Plasmodium falciparum [2], 8%; with HepG2 it was 4%.

On to `O=C1CN(C(=O)CCC2CCCC2)C(c2ccc(F)cc2)c2cc(F)ccc2N1` (configuration not stated), for which the Inhibition in the test on Plasmodium falciparum [1] was 100%; in the test with Plasmodium falciparum [2], 75%; with HepG2, 12%.

Take `Cl.O=c1cc(NCCCNCc2scc3c(Cl)cc(C(F)(F)F)nc23)[nH]c2ccccc12`: the Inhibition is 99% in the test with Plasmodium falciparum [1], 21% in the test on Plasmodium falciparum [2] and 9% with HepG2.

As to `Cc1cc(N[C@@H](Cc2ccccc2)C(=O)NCCc2ccccc2)nc(NCCOc2ccccc2)n1.O=C(O)C(F)(F)F`, the Inhibition in the test on Plasmodium falciparum [1] was found to be 95%; in the test with Plasmodium falciparum [2], 14%; in the test with HepG2 it was 10%.

Take `N#Cc1cc(C(=O)c2cc(Cl)ccc2O)cn(-c2cc(Cl)cc(Cl)c2)c1=O`: the Inhibition in the test on Plasmodium falciparum [1] is 93%; in the test on Plasmodium falciparum [2] it was 32%; in the test on HepG2, 34%.

On to `O=C(/C=C/c1ccc(Cl)c(Cl)c1)NCCCCCCN1CCN(C(=O)Nc2ccc(C(F)(F)F)cc2)CC1`, for which the Inhibition in the test with Plasmodium falciparum [1] is 100%; in the test with Plasmodium falciparum [2], 44%; with HepG2, 42%.

For the molecule `CC(=O)Nc1cccc(CN(Cc2ccc(-c3ccc(CNCc4cccnc4)cn3)cc2)C(=O)Cc2cccnc2)c1.O=C(O)C(F)(F)F`, the Inhibition in the test on Plasmodium falciparum [1] was 97%; in the test with Plasmodium falciparum [2], 65%; in the test on HepG2 it was 0%.

Take `O=C(/C=C/c1cc([N+](=O)[O-])ccc1Cl)N1CCC(CCN2CCC(c3c[nH]c4ccccc34)CC2)CC1`: the values for the Inhibition with Plasmodium falciparum [1], in the test with Plasmodium falciparum [2] and with HepG2 were 92%, 26% and 25%, respectively.

With `Cc1ccc2nc(C)cc(Nc3ccccc3O)c2c1.Cl`, the Inhibition in the test with Plasmodium falciparum [1] is on record as 96%; in the test with Plasmodium falciparum [2], 6%; in the test with HepG2, 0%.

In the case of `O=C(Nc1ccc(C(=O)OCC(c2ccccc2)c2ccccc2)cc1)N[C@@H](Cc1ccc(O)cc1)C(=O)NC1CCN(Cc2ccc(O)cc2)C1.O=C(O)C(F)(F)F` (some centres not stated), the Inhibition in the test on Plasmodium falciparum [1] is listed as 96%; in the test with Plasmodium falciparum [2], 0%; with HepG2, 0%.

For the molecule `COc1ccc(-c2cccc(NC(=O)c3ccc(Cl)cc3)c2)cc1CN(C)CCN(C)C.O=C(O)C(F)(F)F`, the Inhibition with Plasmodium falciparum [1] is 99%; in the test with Plasmodium falciparum [2], 61%; in the test on HepG2, 37%.

`COc1ccc(CNc2nccc3ccc(-c4ccc5nccn5c4)cc23)cc1.O=C(O)C(F)(F)F`: the Inhibition was found to be 95% in the test on Plasmodium falciparum [1], 47% in the test on Plasmodium falciparum [2] and 17% with HepG2.

Consider `Cc1nc(N2CCC(C)CC2)c2c3c(sc2n1)CCCC3`, for which the Inhibition is on record as 93% in the test on Plasmodium falciparum [1], 39% in the test on Plasmodium falciparum [2] and 13% in the test on HepG2.

For `O=C(c1ccc(-c2cccc(-c3nc4cc(C(F)(F)F)ccc4[nH]3)c2)cc1)N1CCCCC1CN1CCC(O)C1` (configuration not stated), the Inhibition is given as 100% in the test on Plasmodium falciparum [1], 98% in the test with Plasmodium falciparum [2] and 29% in the test with HepG2.

On to `Cc1c(C)n(C2CCCC2)c2ncnc(OC3CCN(CC(=O)NC4CC4)CC3)c12`, for which the Inhibition in the test on Plasmodium falciparum [1] stood at 95%; in the test with Plasmodium falciparum [2], 92%; in the test on HepG2, 13%.

Turning to `O=C(O)C(F)(F)F.c1cc(CNCC2CCCO2)cc(-c2csc(-c3nc4ccccc4[nH]3)c2)c1` (configuration not stated), the Inhibition turned out to be 91% in the test with Plasmodium falciparum [1], 6% in the test with Plasmodium falciparum [2] and 5% with HepG2.

`CC1(CCc2ccccc2)N=C(N)N(Cc2ccccc2)C(=O)C1c1ccc(Cl)c(Cl)c1.O=C(O)C(F)(F)F` (configuration not stated): the Inhibition with Plasmodium falciparum [1] turned out to be 97%; in the test on Plasmodium falciparum [2], 96%; in the test on HepG2, 100%.

For `CCn1c(-c2nonc2N)nc2c(-c3cccc(NC(=O)Nc4ccc5c(c4)CCC5)c3)ncc(OCCCN)c21.O=C(O)C(F)(F)F`, the Inhibition in the test with Plasmodium falciparum [1] worked out at 99%; with Plasmodium falciparum [2] it was 94%; with HepG2 it was 26%.

On to `CC(=NNC(S)=NCCc1ccccc1)c1ccccn1`, for which the results for the Inhibition in the test on Plasmodium falciparum [1], in the test with Plasmodium falciparum [2] and in the test with HepG2 were 100%, 99% and 73%, respectively.

Regarding `O=C(O)C(F)(F)F.OCCC1CCN(Cc2ccc(-c3ccc(-c4nc5ccccc5[nH]4)cc3)cc2)CC1`, the Inhibition with Plasmodium falciparum [1] was 99%; in the test on Plasmodium falciparum [2], 98%; with HepG2, 35%.

`O=C(Nc1ccc(Cl)cc1Cl)N[C@H]1CCN(CCCCCNC(=O)C2CC2c2ccc(Cl)c(Cl)c2)C1` (some centres not stated): the Inhibition in the test with Plasmodium falciparum [1] came to 94%; with Plasmodium falciparum [2], 0%; in the test on HepG2 it was 37%.

`Cc1cc(N2CCN(CC3CCCCC3)CC2)nc(Nc2ccc(Br)cc2)n1`: the Inhibition with Plasmodium falciparum [1] is on record as 91%; in the test on Plasmodium falciparum [2], 16%; with HepG2, 0%.

For the molecule `Cc1cc(-c2ccc(O)c(CNC3CCCCC3)c2)cnc1N`, the results for the Inhibition with Plasmodium falciparum [1], in the test on Plasmodium falciparum [2] and in the test with HepG2 were 100%, 100% and 27%, respectively.

Consider `CCCCC1(c2ccc(F)cc2)NC(=O)N(CC(=O)c2cc(C)n(Cc3ccco3)c2C)C1=O` (configuration not stated), for which the Inhibition in the test on Plasmodium falciparum [1] is 82%; in the test with Plasmodium falciparum [2], 28%; with HepG2, 6%.

On to `COc1ccc(Nc2ncc3c(-c4cccc(NC(=O)Cc5ccncc5)c4)c[nH]c3n2)cc1OC`, for which the figures for the Inhibition in the test on Plasmodium falciparum [1], with Plasmodium falciparum [2] and in the test with HepG2 were 99%, 87% and 23%, respectively.

The term Inhibition denotes how much of the control response was suppressed. A lower Inhibition goes with a weak effect.
